{"source": "PubChem BioAssay", "note": "Active and inactive are the calls of the source. Also: test concentration not given here.", "data": [{"assay": "JC-1 mitochondrial signal, unstimulated MM1S myeloma – cell-based, JC-1 fluorescence, 24 h, 100 nL compound, profiling panel (AID 1170)", "details": "MM1S mitochondrial potential, higher = more signal", "values": [{"molecule": "[N-]=[N+]=NCc1ccccc1C[C@]1(C(=O)N2CCCCC2)N=C(c2ccc(OCCCO)cc2)O[C@H]1c1ccccc1CN=[N+]=[N-]", "z-score": -1.69}, {"molecule": "CC(C)[Si](OCC[C@H]1O[C@]2(C(=O)N(Cc3ccccc3)c3ccccc32)[C@@H](C)[C@@H]1[Si](C)(C)O)(C(C)C)C(C)C", "z-score": -1.51}, {"molecule": "C=CCC(OC(C)=O)[C@@H]1[C@@H](N(Cc2ccc(-c3cccc(C(F)(F)F)c3)o2)C(=O)Cc2ccc(F)cc2)c2cc(OCCCO)ccc2N1C(=O)c1ccc(-c2ccccc2)cc1", "note": "(some centres not stated)", "z-score": 0.286}, {"molecule": "C=C[C@H](OC)[C@@H](OC(=O)Nc1ccc(SC)cc1)c1ccc(O)c(F)c1", "z-score": -0.75}, {"molecule": "O=C1O[C@H](c2ccccc2)[C@H](c2ccccc2)N2[C@H]1[C@@H](C(=O)NC[C@H](O)c1ccccc1)[C@]1(C(=O)Nc3ccc(C#CC4(O)CCCCCC4)cc31)[C@H]2c1ccc(OCCO)cc1", "z-score": -0.469}, {"molecule": "CC(C)C[C@@H]1NC(=O)[C@H](CC(C)C)NC(=O)[C@@]23C(=O)N[C@@H](Cc4ccccc4)C2[C@H](C)[C@@]2(C)O[C@H]2C3/C=C/CC/C=C/CNC1=O", "note": "(some centres not stated)", "z-score": 0.19}, {"molecule": "O=C1NC(=O)C2C1C=CC(C(O)C=Cc1ccc([N+](=O)[O-])cc1)N2Nc1ccccn1", "note": "(configuration not stated)", "z-score": 0.423}, {"molecule": "NC(=O)NCC#Cc1ccc2c(c1)[C@]1(C(=O)N2)[C@H](C(N)=O)[C@H]2C(=O)O[C@H](c3ccccc3)[C@H](c3ccccc3)N2[C@@H]1c1ccccc1OCCO", "z-score": -0.386}, {"molecule": "CCOC(=O)C[C@H]1[C@H](OC(=O)c2cc3ccccc3oc2=O)[C@@H](NC(=O)C2CCCCC2)c2cc(OCCCO)ccc2N1C(=O)c1ccc2ccccc2n1", "z-score": -0.166}, {"molecule": "COc1cc2c(cc1OC)CN(C(=O)[C@H]1[C@@H]3C(=O)O[C@@H](c4ccccc4)[C@@H](c4ccccc4)N3[C@@H](c3ccc(O)cc3)[C@]13C(=O)Nc1ccc(C#CC4(O)CCCCCC4)cc13)CC2", "z-score": 0.432}, {"molecule": "O=C1OCCC/C=C\\[C@H]2OC34C=CCN(CCN5CCOCC5)C(=O)[C@H]3N(CCCCCO)C(=O)[C@@H]4C12", "note": "(some centres not stated)", "z-score": -0.102}, {"molecule": "C[N+](C)(C)CCCCNC(=O)[C@H]1C[C@H]2C(=O)NCC(=O)N2[C@H]1c1cccc(OCCO)c1", "z-score": -0.314}, {"molecule": "O=C1C[C@@](C(=O)NC2CC2)(c2ccc([N+](=O)[O-])cc2)[C@@H](c2ccc(CO)cc2I)N1CC12CC3CC(CC(C3)C1)C2", "z-score": -2.4}, {"molecule": "C=C(CCCC)/C(=C/C[C@@H](OC(=O)c1ccncc1)c1cccc(OCCO)c1)c1cc(C(=O)OC)ccc1OC", "z-score": -0.132}, {"molecule": "Cc1ccc(S[C@]2(C(=O)NCCCN(C)C)CC(=O)N(Cc3ccccc3)[C@@H]2c2ccc(CO)cc2I)cc1", "z-score": -0.822}, {"molecule": "O=C1O[C@H](c2ccccc2)[C@H](c2ccccc2)N2[C@H]1[C@@H](C(=O)Nc1nc3ccccc3s1)[C@]1(C(=O)Nc3ccc(C#CC4(O)CCCCCC4)cc31)[C@H]2c1ccc(O)cc1", "z-score": -0.676}, {"molecule": "O=C(NCc1ccccc1)[C@@]1(Cc2ccccc2)COC(c2ccc(OCCCO)cc2)=N1", "z-score": -2.9}, {"molecule": "C=C(CCCC)/C(=C/C[C@@H](OC(=O)c1ccncc1)c1ccc(CO)o1)c1cnc2ccccc2c1", "z-score": 1}, {"molecule": "O=C1C2C=CC(C(O)C#Cc3ccccc3)N(Nc3ccccc3)C2C(=O)N1c1ccccc1", "note": "(configuration not stated)", "z-score": -0.41}, {"molecule": "CCCC=C(CCC)[C@@H](NC(=O)c1ccc(C(F)(F)F)cc1)c1ccccc1", "z-score": -1.13}, {"molecule": "COc1ccc(NN2C(C(O)c3cc(OC)c(OC)c(OC)c3)C=CC3C(=O)N(C4CCCCC4)C(=O)C32)cc1", "note": "(configuration not stated)", "z-score": -1.78}, {"molecule": "C#CCCCON=C1C[C@@H](O)[C@@H](O)[C@@H]2[C@@H]3C(=O)N(Cc4ccc5c(c4)OCO5)C(=O)[C@@H]3CC[C@@H]12", "z-score": -1.46}, {"molecule": "COC(=O)C1=CC(c2ccc(CO)cc2)=CC(c2cccs2)N(Cc2cccc(OC(F)(F)F)c2)C=C1C(=O)OC", "note": "(configuration not stated)", "z-score": -0.459}, {"molecule": "O=C1O[C@H](c2ccccc2)[C@H](c2ccccc2)N2[C@H]1[C@@H](C(=O)NC[C@H](O)c1ccccc1)[C@]1(C(=O)Nc3ccc(C#CC4=CCCCC4)cc31)[C@H]2c1ccc(OCCO)cc1", "z-score": -1.52}, {"molecule": "CC[C@H]1C2=C3C(CC[C@H]4C(OC)OC[C@](C)([C@@H]34)N(C(=O)OC(C)(C)C)C2)C(CO)C1CO", "note": "(some centres not stated)", "z-score": -1.26}]}, {"assay": "resazurin metabolic signal in A549 cells – cell-based, resazurin fluorescence, 24 h, PK04 Diversity Set, profiling panel (AID 1171)", "details": "A549 viability, higher = more signal, called active from +8 up or from −8 down", "values": [{"molecule": "COC(=O)Cn1c(C(=O)N2CCCC2)cc2c1C[C@H]1CN(C(=O)c3ccccc3)[C@@](Cc3ccccc3)(C(=O)OC)[C@@H]21", "z-score": "0.359 (inactive)"}, {"molecule": "O=C1C[C@@](C(=O)NCCN2CCOCC2)(c2ccc([N+](=O)[O-])cc2)[C@@H](c2ccc(CO)cc2)N1C1CCCCC1", "z-score": "0.981 (inactive)"}, {"molecule": "CC(=O)NCCCC[C@@H]1NC(=O)[C@H]2C[C@@H](C(=O)NCCCCCCN(C)C)[C@@H](c3cccc(OCCO)c3)N2C1=O", "z-score": "-0.739 (inactive)"}, {"molecule": "CC(C)(C)OC(=O)CC[C@]1(C(=O)N2CCCCC2)N=C(c2ccc(OCCCO)cc2)O[C@H]1c1ccccc1", "z-score": "-0.354 (inactive)"}, {"molecule": "CC(=O)NCCCC[C@@H]1NC(=O)[C@H]2C[C@@H](C(=O)NCCCCCCN(C)C)[C@@H](c3ccc(O)cc3)N2C1=O", "z-score": "-1.27 (inactive)"}, {"molecule": "O=C1C2C=CC(C(O)Cc3ccccc3)N(Nc3ccc([N+](=O)[O-])cc3)C2C(=O)N1c1ccccc1", "note": "(configuration not stated)", "z-score": "0.007 (inactive)"}, {"molecule": "C=C(COC)C(=O)CC[C@H](OC(=O)c1ccccc1-c1ccccc1C(=O)O)c1cccc(OCCO)c1", "z-score": "-1.46 (inactive)"}, {"molecule": "C=CC[C@@]1(C(=O)NCC(O)CO)N=C(c2ccc(OCCCO)cc2)O[C@@H]1c1ccccc1CN=[N+]=[N-]", "note": "(some centres not stated)", "z-score": "0.047 (inactive)"}, {"molecule": "O=C(CS)NCCCCCCNC(=O)[C@@H]1C[C@@H]2C(=O)N[C@@H](Cc3ccccc3)C(=O)N2[C@@H]1c1ccc(O)cc1", "z-score": "-0.226 (inactive)"}, {"molecule": "C=CC[C@]1(C(=O)N2CCCCC2)N=C(c2ccc(OCCCO)cc2)O[C@H]1c1ccccc1N=[N+]=[N-]", "z-score": "-1.19 (inactive)"}, {"molecule": "COC(=O)[C@@]1(Cc2ccc(OC)cc2)[C@H]2c3cc(C(=O)N(C)C)n(Cc4ccc(C)c(F)c4F)c3C[C@H]2CN1C(=O)c1ccccc1", "z-score": "1.41 (inactive)"}, {"molecule": "[N-]=[N+]=NCc1ccccc1C[C@]1(C(=O)N2CCCCC2)N=C(c2ccc(OCCCO)cc2)O[C@H]1c1ccccc1CN=[N+]=[N-]", "z-score": "-0.179 (inactive)"}, {"molecule": "CC(C)[Si](OCC[C@H]1O[C@]2(C(=O)N(Cc3ccccc3)c3ccccc32)[C@@H](C)[C@@H]1[Si](C)(C)O)(C(C)C)C(C)C", "z-score": "-1.46 (inactive)"}, {"molecule": "C=CCC(OC(C)=O)[C@@H]1[C@@H](N(Cc2ccc(-c3cccc(C(F)(F)F)c3)o2)C(=O)Cc2ccc(F)cc2)c2cc(OCCCO)ccc2N1C(=O)c1ccc(-c2ccccc2)cc1", "note": "(some centres not stated)", "z-score": "0.303 (inactive)"}, {"molecule": "C=C[C@H](OC)[C@@H](OC(=O)Nc1ccc(SC)cc1)c1ccc(O)c(F)c1", "z-score": "-0.538 (inactive)"}, {"molecule": "O=C1O[C@H](c2ccccc2)[C@H](c2ccccc2)N2[C@H]1[C@@H](C(=O)NC[C@H](O)c1ccccc1)[C@]1(C(=O)Nc3ccc(C#CC4(O)CCCCCC4)cc31)[C@H]2c1ccc(OCCO)cc1", "z-score": "0.132 (inactive)"}, {"molecule": "CC(C)C[C@@H]1NC(=O)[C@H](CC(C)C)NC(=O)[C@@]23C(=O)N[C@@H](Cc4ccccc4)C2[C@H](C)[C@@]2(C)O[C@H]2C3/C=C/CC/C=C/CNC1=O", "note": "(some centres not stated)", "z-score": "1 (inactive)"}, {"molecule": "O=C1NC(=O)C2C1C=CC(C(O)C=Cc1ccc([N+](=O)[O-])cc1)N2Nc1ccccn1", "note": "(configuration not stated)", "z-score": "-0.355 (inactive)"}, {"molecule": "NC(=O)NCC#Cc1ccc2c(c1)[C@]1(C(=O)N2)[C@H](C(N)=O)[C@H]2C(=O)O[C@H](c3ccccc3)[C@H](c3ccccc3)N2[C@@H]1c1ccccc1OCCO", "z-score": "0.79 (inactive)"}, {"molecule": "CCOC(=O)C[C@H]1[C@H](OC(=O)c2cc3ccccc3oc2=O)[C@@H](NC(=O)C2CCCCC2)c2cc(OCCCO)ccc2N1C(=O)c1ccc2ccccc2n1", "z-score": "0.164 (inactive)"}, {"molecule": "COc1cc2c(cc1OC)CN(C(=O)[C@H]1[C@@H]3C(=O)O[C@@H](c4ccccc4)[C@@H](c4ccccc4)N3[C@@H](c3ccc(O)cc3)[C@]13C(=O)Nc1ccc(C#CC4(O)CCCCCC4)cc13)CC2", "z-score": "1.24 (inactive)"}, {"molecule": "O=C1OCCC/C=C\\[C@H]2OC34C=CCN(CCN5CCOCC5)C(=O)[C@H]3N(CCCCCO)C(=O)[C@@H]4C12", "note": "(some centres not stated)", "z-score": "-0.254 (inactive)"}, {"molecule": "C[N+](C)(C)CCCCNC(=O)[C@H]1C[C@H]2C(=O)NCC(=O)N2[C@H]1c1cccc(OCCO)c1", "z-score": "-0.0078 (inactive)"}, {"molecule": "O=C1C[C@@](C(=O)NC2CC2)(c2ccc([N+](=O)[O-])cc2)[C@@H](c2ccc(CO)cc2I)N1CC12CC3CC(CC(C3)C1)C2", "z-score": "-3.35 (inactive)"}, {"molecule": "C=C(CCCC)/C(=C/C[C@@H](OC(=O)c1ccncc1)c1cccc(OCCO)c1)c1cc(C(=O)OC)ccc1OC", "z-score": "0.767 (inactive)"}, {"molecule": "Cc1ccc(S[C@]2(C(=O)NCCCN(C)C)CC(=O)N(Cc3ccccc3)[C@@H]2c2ccc(CO)cc2I)cc1", "z-score": "0.0027 (inactive)"}, {"molecule": "O=C1O[C@H](c2ccccc2)[C@H](c2ccccc2)N2[C@H]1[C@@H](C(=O)Nc1nc3ccccc3s1)[C@]1(C(=O)Nc3ccc(C#CC4(O)CCCCCC4)cc31)[C@H]2c1ccc(O)cc1", "z-score": "-0.318 (inactive)"}, {"molecule": "O=C(NCc1ccccc1)[C@@]1(Cc2ccccc2)COC(c2ccc(OCCCO)cc2)=N1", "z-score": "-2.77 (inactive)"}, {"molecule": "C=C(CCCC)/C(=C/C[C@@H](OC(=O)c1ccncc1)c1ccc(CO)o1)c1cnc2ccccc2c1", "z-score": "-0.0271 (inactive)"}, {"molecule": "O=C1C2C=CC(C(O)C#Cc3ccccc3)N(Nc3ccccc3)C2C(=O)N1c1ccccc1", "note": "(configuration not stated)", "z-score": "0.0504 (inactive)"}, {"molecule": "CCCC=C(CCC)[C@@H](NC(=O)c1ccc(C(F)(F)F)cc1)c1ccccc1", "z-score": "-0.396 (inactive)"}, {"molecule": "COc1ccc(NN2C(C(O)c3cc(OC)c(OC)c(OC)c3)C=CC3C(=O)N(C4CCCCC4)C(=O)C32)cc1", "note": "(configuration not stated)", "z-score": "0.239 (inactive)"}]}]}
